In the library only some 10% were active in any assay of this set; here they are far more common.
HEK cytotox = HEK 293 cell cytotoxicity | HEK 293 viability, ATP luminescence (CellTiter-Glo), 48-72 h | Potency, µM (top dose mostly 115 µM), without a hit: at the highest dose activity change, negative = cytotoxicity, actives largely listed as inhibitors | 6.6% of 94,000 active; further: nearly all actives have a fitted effect of over 60% in size
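Viability of HEK 293 cells, plated at 250 cells/well, was judged by cellular ATP after compound treatment for 48 or 72 hr. Luminescence was imaged 10 min after CellTiter-Glo addition at room temperature.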
NPR1 antag = human Npr1 receptor antagonism | 1.6% of 76,000 active | HEK293 hNpr1 GloSensor cGMP, ANP-stimulated luminescence | Potency, µM (titrated, usually from 46.3 µM), for inactives: at the top dose activity change, negative = inhibition, actives largely listed as inhibitors; calls by dose curve; further: nearly all actives have a fitted effect of over 60% in size
Target sequence (P16066 whole entry, looked up): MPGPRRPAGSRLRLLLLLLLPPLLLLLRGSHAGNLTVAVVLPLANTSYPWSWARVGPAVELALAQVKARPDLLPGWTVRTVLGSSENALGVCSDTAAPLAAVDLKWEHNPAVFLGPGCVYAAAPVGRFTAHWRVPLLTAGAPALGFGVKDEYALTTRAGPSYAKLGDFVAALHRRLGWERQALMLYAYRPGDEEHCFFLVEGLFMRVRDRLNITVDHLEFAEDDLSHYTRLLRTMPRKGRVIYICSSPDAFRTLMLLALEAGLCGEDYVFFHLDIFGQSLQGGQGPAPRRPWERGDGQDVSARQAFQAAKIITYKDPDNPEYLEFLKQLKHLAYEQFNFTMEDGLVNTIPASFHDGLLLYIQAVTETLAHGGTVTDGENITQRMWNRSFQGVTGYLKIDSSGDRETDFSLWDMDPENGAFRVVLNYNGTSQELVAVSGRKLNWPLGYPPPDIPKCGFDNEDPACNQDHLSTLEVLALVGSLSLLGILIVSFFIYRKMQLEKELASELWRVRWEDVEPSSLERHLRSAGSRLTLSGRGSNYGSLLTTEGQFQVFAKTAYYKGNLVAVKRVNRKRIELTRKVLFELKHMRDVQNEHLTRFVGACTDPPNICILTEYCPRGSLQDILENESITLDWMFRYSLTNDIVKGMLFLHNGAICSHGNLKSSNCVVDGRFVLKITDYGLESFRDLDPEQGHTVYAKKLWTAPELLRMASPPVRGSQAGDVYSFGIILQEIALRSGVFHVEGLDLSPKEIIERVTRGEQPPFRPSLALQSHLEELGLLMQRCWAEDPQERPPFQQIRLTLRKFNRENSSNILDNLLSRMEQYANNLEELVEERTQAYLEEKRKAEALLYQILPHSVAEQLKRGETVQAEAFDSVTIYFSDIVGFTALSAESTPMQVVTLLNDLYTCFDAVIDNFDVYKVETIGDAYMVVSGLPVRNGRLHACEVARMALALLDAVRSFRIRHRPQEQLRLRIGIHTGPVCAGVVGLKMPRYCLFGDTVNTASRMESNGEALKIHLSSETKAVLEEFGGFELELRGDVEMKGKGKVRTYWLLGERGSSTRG
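Compound pre-incubated 30 min at room temperature on GloSensor-loaded HEK293 cells stably carrying hNpr1 and the pGS-40F cGMP biosensor. Stimulation uses hNppA at 0.1 nM final; luminescence is taken at baseline and 20 min post-agonist.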
NIH3T3 tox = NIH 3T3 cell cytotoxicity; Potency, µM (top dose mostly 96.7 µM), inactives show top-dose activity change, negative = cytotoxicity, hits mostly inhibitors; NIH 3T3 viability, CellTiter-Glo ATP luminescence, 48-72 h; 4.3% of 94,000 active; further: nearly all actives have a fitted effect of over 55% in size
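First NIH 3T3 cells are plated at 400 cells/well; next compound is pinned in; then plates incubate 48 or 72 hr at 37 °C; finally CellTiter-Glo is added and luminescence read after 10 min.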
GPT2 inh = inhibitors of human GPT2 alanine aminotransferase; Recombinant GPT2, coupled pyruvate oxidase/HRP Amplex Red fluorescence; Potency, µM (series often up to 57.7 µM), for the others: at the highest dose activity change, negative = inhibition, most hits filed as inhibitors; 0.25% of 100,000 active; AID 1671188; further: nearly all actives have a fitted effect of over 60% in size
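Fluorescence read-out: pyruvate from GPT2 turnover coupled to pyruvate oxidase, HRP and Amplex Red (0.2mM ThPP, 0.2U/mL PO and HRP, 50uM Amplex final). Substrates 250uM a-KG, 2mM L-alanine; enzyme 10ng/uL; 30 min RT.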
Luciferase inh = blocks purified firefly luciferase enzyme activity. 2.5% of 76,000 active. purified P. pyralis luciferase, luminescence, biochemical. AID 1347043. Potency, µM (titrated, usually from 115 µM), hits mostly inhibitors; further: nearly all actives have a fitted effect of over 65% in size
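FLuc 10nM, D-luciferin 10uM, ATP 10uM, Mg acetate 10mM, Tris acetate pH 7.5, Tween/BSA; cpd qHTS; enzyme added last; CCD luminescence.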
* hit, by the source's call; i = inactive; ? = inconclusive; . = no result shown; [ ] = another dose, or the depositor's remark. Unless noted, the call rests on the fitted dose curve; in most records, active means well fitted curve in the direction sought with a large enough effect; inconclusive means small, poorly fitted or top-dose-only effect, or another doubt; inactive means no such curve, though single readings can be large; an effect the other way counts as inactive or inconclusive. On the % scale 0 is the no-effect control and ±100 the full control effect; potency means the concentration at half of the fitted maximal effect.

SMILES	HEK cytotox	NPR1 antag	NIH3T3 tox	GPT2 inh	Luciferase inh
COCCn1ncc(N2CCC(C(=O)NCC3CCN(Cc4cccc(OC)c4)CC3)C2)cc1=O (stereo unspecified)	-27%	.	-22%	2%	.
COc1ccc(-c2ccc3ncc(Nc4ccncc4)n3n2)cn1	100µM*	-3%[70.6 µM]	?	-14%[88.5 µM]	i
CCn1c(C2CCN(C(=O)c3cc(F)cc(F)c3)CC2)nn(C)c1=O	-7%	-7%	-19%	i	i
COc1ccc(-c2cn3cc(C(=O)N4CCCC4)nc3c(=O)n2CC2CC2)c(F)c1	32µM*	-25%	32µM*	?	i
Cc1cc(-c2cnc3n[nH]c(-c4ccccc4)c3n2)ccn1	?	-18%[70.6 µM]	?	4%[88.5 µM]	i
COc1ccc(CNC(=O)c2noc(-c3ccc(C)cc3)n2)cc1OC	?	13µM*	?	5%	?
Cc1cccc(NC(=O)N2CCc3c(c4cc(F)ccc4n3C)C2)c1	?	-15%	?	i	?
CC(C)NC(=O)NC[C@H]1OC[C@@H](NCc2cccnc2)[C@@H]1O	-1%[172 µM]	3%[70.6 µM]	0%[174 µM]	-12%[88.5 µM]	i
CC(C)CC(=O)N1CCC(Oc2nccnc2N(C)C)C1 (stereo unspecified)	-5%	3%	3%	-5%	32µM*
CN(C)c1cccc(NC(=O)Cc2c[nH]c3ncc(-c4cccnc4)cc23)c1	?	-25%[70.6 µM]	?	4%[88.5 µM]	i
Cc1ccc(CNC(=O)c2c(C)sc3ccn(C)c(=O)c23)cc1	-6%	-1%	-5%	?	i
COCc1ccc2c(c1)c(OC(C)(C)C(=O)Nc1cccnc1)nn2Cc1ccccc1	?	0%[70.6 µM]	?	i	i
O=C(c1ccccc1F)N1CCC2(CC1)NCCc1c2[nH]c2ccccc12	79µM*	3%	-6%	i	i
Cc1nc(-c2ccc(F)cc2)n(Cc2cccc(C(F)(F)F)c2)c(=O)c1CCO	45µM*	-7%	?	-10%	i
COc1ccccc1-c1cnc(Nc2ccc(CN3CCN(C)CC3)cc2)c2c1CCO2	35µM*	-11%[70.6 µM]	25µM*	3%[88.5 µM]	?
CCC(=O)N1CCN(c2nc3c(s2)CC(C(=O)Nc2ccc(F)cc2)CC3)CC1 (stereo unspecified)	13µM*	?	32µM*	2%	i
CCOCCn1c(=O)[nH]c2cc(C(=O)NCc3n[nH]c(C)n3)ccc21	-4%	1%	i	i	i
O=C(NCC1CC1)c1cccc(OC2CN(Cc3ccc(F)cc3Cl)C2)c1	?	?	40µM*	1%	i
O=C(NCc1ccccc1F)c1ccc2c(c1)CN(Cc1ccccc1F)CCO2	45µM*	.	?	-8%	.
COc1cccc([S+](=O)([O-])N2CCC(N3CCCC3=O)CC2)c1	-3%[172 µM]	0%[70.6 µM]	-21%[138 µM]	-1%[88.5 µM]	i
CC(C)NC(=O)CCc1cc2n(n1)CCN(Cc1cc(=O)[nH]c(=O)[nH]1)C2	i	-3%	0%	2%	i
CC(=O)Nc1ccc(-c2nnc3n2CCN(C(=O)c2c(C)noc2C)C3)cc1	i	.	-7%	.	.
CCc1cccc2c(C(CC(=O)N3CCCC3)c3cccc([N+](=O)[O-])c3)c[nH]c12 (stereo unspecified)	?	-13%	28µM*	5%	i
COCCOC1CCOC2(CCN(C(=O)Cc3ccccc3)CC2)C1 (stereo unspecified)	-4%	0%	i	i	i
COc1ccc(NC(=O)NCC2CCCN(C(C)C)C2)cc1OC (stereo unspecified)	-5%	9%	i	i	i
SMILES	HEK cytotox	NPR1 antag	NIH3T3 tox	GPT2 inh	Luciferase inh
Cc1cn2nc(C(=O)NCc3cccc(Cl)c3)cc2c(N2CCSCC2)n1	?	0%	?	-3%	i
CS(=O)(=O)N(C1CCOCC1)C1CN(S(=O)(=O)c2ccccc2)C1	-19%	-1%	-4%	4%	i
Cc1ccc(-c2cc(C(=O)NCCc3ccc(F)cc3)c3cnn(C)c3n2)c(C)c1	40µM*	.	?	i	.
COCCOC1CCOC2(CCN(C(=O)CCCc3ccccc3)CC2)C1 (stereo unspecified)	?	-11%	-15%	i	28µM*
CCN(CC1CCN(C2CCN(C)CC2)CC1)C(=O)c1ccc(-c2ccccc2)cc1	22µM*	7%	28µM*	-12%	i
O=C(c1cccc(F)c1)N1CCCC(c2noc(COc3ccccc3F)n2)C1 (stereo unspecified)	71µM*	-7%	?	i	i
CCCN(CCC)C(=O)C1COC2(CCN(C(=O)C(C)C)CC2)N1C(=O)c1ccccc1 (stereo unspecified)	-13%	-13%	-24%	-8%	i
CC(C)N(CCCNC(=O)Nc1ccc(C(C)(C)C)cc1)C[C@H]1O[C@@H](n2ccc3c(N)ncnc32)[C@H](O)[C@@H]1O	.	.	.	3%	.
O=C(Nc1nccs1)c1ccc2c(c1)OCCN(C1CCC1)C2	?	-3%[70.6 µM]	?	0%[88.5 µM]	22µM*
c1ccc(-c2cc3c(cn2)CN(Cc2c[nH]c4ccccc24)CCN3)cc1	45µM*	-9%[70.6 µM]	?	4%[88.5 µM]	?
O=C(NCc1cccc(Br)c1)c1noc(-c2ccc(F)cc2)n1	25µM*	-1%	32µM*	5%	?
Cc1ccc(C(=O)N(C)Cc2cccc(C(F)(F)F)c2)cc1	100µM*	-10%[70.6 µM]	?	i	i
COc1ccc(C(=O)NC2CCN(c3cc(-c4cccs4)[nH]n3)C2)cn1 (stereo unspecified)	?	-12%	-25%	?	i
COc1ccc(OC)c(CN2CCNc3cnc(-c4ccccc4)cc3C2)c1	56µM*	-22%[70.6 µM]	89µM*	-9%[88.5 µM]	i
CC(C)(C)C(=O)NCCNC(=O)c1cccc(-c2ccc(C(F)(F)F)cc2)c1	25µM*	.	45µM*	i	.
COc1ccc(-c2cc(N3CCCC(NC(=O)c4ccc(C)nc4)C3)n[nH]2)cc1 (stereo unspecified)	-63%	-24%	?	?	35µM*
Oc1ccc(OCc2ccccc2)cc1	.	.	.	-15%	.
CNC(=O)c1ccc2c(c1)NC(C)(CNc1ccccc1)CO2 (stereo unspecified)	?	-4%[70.6 µM]	-24%[138 µM]	i	i
Cc1nc(-c2c3n(c(=O)n(CC(=O)Nc4ccc(C(C)C)cc4)c2=O)CCCCC3)no1	-18%	-15%	-29%	3%	i
CC(C)CC(=O)NC1CCCc2c1[nH]c1ccc(Cl)cc21 (stereo unspecified)	?	-13%	20µM*	-11%	i

Source: PubChem BioAssay
